This note sets out measurements from ChEMBL document CHEMBL1961873, “Compounds: GSK PKIS; Assays: Nanosyn kinase panel” (2012).

Broadly, the inhibition is the change of the read-out against control, counted positive when it falls.

In experiment [1] the target is Tyrosine-protein kinase Fyn (Homo sapiens) (UniProt P06241). The settings on record: at 1 µM.
In experiment [2] the target is Tyrosine-protein kinase HCK (Homo sapiens) (UniProt P08631). The settings on record: at 0.1 µM.
For experiment [3] the target is unchanged. The following applies: at 1 µM.
Experiment [4] addresses Insulin-like growth factor 1 receptor (Homo sapiens) (UniProt P08069). The settings on record: at 0.1 µM.
Experiment [5] shares this target. The following applies: at 1 µM.
The target of experiment [6] is Insulin receptor (Homo sapiens) (UniProt P06213). The settings on record: at 0.1 µM.
Sequence of Insulin receptor (Homo sapiens) (P06213 28-758 limits assumed): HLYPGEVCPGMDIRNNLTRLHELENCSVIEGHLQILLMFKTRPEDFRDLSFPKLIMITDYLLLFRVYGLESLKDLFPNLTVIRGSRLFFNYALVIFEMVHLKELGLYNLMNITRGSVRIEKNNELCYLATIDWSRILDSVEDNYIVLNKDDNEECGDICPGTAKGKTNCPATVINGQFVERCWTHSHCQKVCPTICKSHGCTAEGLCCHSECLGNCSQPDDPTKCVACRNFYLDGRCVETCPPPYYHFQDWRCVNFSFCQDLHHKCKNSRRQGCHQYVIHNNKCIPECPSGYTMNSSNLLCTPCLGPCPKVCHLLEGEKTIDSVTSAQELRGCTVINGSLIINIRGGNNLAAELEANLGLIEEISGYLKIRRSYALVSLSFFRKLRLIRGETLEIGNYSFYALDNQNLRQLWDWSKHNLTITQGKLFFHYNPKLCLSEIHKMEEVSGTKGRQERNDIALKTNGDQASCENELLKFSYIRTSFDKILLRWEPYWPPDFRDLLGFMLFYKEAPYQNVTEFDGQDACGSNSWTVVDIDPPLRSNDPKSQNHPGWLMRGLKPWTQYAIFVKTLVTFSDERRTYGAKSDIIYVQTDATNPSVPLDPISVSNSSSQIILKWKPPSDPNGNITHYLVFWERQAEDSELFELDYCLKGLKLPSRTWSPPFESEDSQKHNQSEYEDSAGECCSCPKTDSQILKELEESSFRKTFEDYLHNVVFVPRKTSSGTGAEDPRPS
Sequence of Insulin receptor (Homo sapiens) (P06213 763-1382 limits assumed): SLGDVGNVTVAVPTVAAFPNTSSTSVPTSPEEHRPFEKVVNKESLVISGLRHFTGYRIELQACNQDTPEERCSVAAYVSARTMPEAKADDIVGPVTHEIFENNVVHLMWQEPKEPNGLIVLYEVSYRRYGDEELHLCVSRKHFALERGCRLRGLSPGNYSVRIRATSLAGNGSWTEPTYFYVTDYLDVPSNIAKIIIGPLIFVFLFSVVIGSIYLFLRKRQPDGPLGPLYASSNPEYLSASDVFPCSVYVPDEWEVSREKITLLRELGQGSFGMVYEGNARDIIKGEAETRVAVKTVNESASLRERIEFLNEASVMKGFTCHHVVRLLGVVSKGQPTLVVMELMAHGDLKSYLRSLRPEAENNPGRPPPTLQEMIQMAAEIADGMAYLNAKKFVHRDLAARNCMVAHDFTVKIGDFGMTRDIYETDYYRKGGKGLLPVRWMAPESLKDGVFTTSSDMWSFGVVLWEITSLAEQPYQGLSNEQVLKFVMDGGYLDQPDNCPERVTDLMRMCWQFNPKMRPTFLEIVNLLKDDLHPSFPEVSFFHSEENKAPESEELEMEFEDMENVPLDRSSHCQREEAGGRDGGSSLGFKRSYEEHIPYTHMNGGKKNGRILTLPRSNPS
For experiment [7] the target is unchanged. The settings on record: at 1 µM.
For experiment [8], the target named is Insulin receptor-related protein (Homo sapiens) (UniProt P14616). The settings on record: at 0.1 µM.
For experiment [9] the target is unchanged. The settings on record: at 1 µM.
Experiment [10] deals with T1, Tyrosine-protein kinase ITK/TSK (Homo sapiens) (UniProt Q08881).
T1 sequence (whole entry): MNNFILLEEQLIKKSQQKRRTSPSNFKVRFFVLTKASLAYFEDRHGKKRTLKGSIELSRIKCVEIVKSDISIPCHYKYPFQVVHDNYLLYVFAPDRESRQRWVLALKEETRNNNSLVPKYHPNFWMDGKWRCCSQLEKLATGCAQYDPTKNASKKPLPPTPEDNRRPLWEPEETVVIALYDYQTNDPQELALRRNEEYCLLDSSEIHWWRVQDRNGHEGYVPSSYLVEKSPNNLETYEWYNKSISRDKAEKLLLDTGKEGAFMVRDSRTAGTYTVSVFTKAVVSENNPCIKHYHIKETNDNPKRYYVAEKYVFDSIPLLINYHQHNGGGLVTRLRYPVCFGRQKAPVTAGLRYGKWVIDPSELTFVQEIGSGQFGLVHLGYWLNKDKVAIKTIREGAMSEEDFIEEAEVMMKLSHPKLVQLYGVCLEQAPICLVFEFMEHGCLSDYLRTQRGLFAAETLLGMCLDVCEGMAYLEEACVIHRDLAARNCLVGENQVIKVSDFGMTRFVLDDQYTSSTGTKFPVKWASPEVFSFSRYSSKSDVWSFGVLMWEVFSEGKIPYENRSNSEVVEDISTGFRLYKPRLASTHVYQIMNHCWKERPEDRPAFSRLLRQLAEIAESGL
The following applies: at 0.1 µM.

The target of experiment [11] is T1, Tyrosine-protein kinase ITK/TSK (Homo sapiens). The following applies: at 1 µM.
For experiment [12], the target named is Tyrosine-protein kinase JAK1 (Homo sapiens) (UniProt P23458). The following applies: at 0.1 µM.
The target is the same in experiment [13]. The following applies: at 1 µM.
For experiment [14], the target named is Tyrosine-protein kinase JAK2 (Homo sapiens) (UniProt O60674). The settings on record: at 0.1 µM.
Sequence of Tyrosine-protein kinase JAK2 (Homo sapiens) (O60674 whole entry): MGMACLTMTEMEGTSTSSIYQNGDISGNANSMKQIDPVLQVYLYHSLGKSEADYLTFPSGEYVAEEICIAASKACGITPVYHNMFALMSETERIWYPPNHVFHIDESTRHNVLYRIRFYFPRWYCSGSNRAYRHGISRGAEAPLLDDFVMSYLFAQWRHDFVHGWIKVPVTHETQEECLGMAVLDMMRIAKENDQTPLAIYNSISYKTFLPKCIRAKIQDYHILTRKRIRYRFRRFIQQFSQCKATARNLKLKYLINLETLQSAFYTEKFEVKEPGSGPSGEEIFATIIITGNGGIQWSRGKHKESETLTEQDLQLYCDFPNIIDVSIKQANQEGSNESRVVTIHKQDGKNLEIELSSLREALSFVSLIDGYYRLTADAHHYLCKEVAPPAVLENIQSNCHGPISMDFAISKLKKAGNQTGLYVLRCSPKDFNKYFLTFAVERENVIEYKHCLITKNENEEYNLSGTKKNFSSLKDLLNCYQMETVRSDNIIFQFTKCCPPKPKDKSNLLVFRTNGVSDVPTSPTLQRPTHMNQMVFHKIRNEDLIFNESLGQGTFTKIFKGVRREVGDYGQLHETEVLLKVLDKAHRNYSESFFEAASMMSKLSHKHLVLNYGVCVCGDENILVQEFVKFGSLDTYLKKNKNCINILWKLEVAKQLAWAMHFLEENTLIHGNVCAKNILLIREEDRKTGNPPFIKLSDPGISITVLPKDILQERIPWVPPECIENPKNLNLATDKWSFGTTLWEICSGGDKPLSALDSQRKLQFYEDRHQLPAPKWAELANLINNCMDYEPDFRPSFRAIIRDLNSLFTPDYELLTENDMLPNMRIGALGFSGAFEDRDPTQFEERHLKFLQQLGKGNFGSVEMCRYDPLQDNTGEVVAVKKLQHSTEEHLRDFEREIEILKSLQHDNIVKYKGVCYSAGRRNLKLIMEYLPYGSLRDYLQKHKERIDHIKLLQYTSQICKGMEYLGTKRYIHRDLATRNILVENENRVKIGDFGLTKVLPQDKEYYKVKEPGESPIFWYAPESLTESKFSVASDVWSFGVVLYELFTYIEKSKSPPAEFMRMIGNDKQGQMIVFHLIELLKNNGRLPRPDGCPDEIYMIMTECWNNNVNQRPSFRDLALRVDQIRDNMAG
The target is the same in experiment [15]. The following applies: at 1 µM.
The target of experiment [16] is T2, Tyrosine-protein kinase JAK3 (Homo sapiens) (UniProt P52333).
T2 sequence (whole entry): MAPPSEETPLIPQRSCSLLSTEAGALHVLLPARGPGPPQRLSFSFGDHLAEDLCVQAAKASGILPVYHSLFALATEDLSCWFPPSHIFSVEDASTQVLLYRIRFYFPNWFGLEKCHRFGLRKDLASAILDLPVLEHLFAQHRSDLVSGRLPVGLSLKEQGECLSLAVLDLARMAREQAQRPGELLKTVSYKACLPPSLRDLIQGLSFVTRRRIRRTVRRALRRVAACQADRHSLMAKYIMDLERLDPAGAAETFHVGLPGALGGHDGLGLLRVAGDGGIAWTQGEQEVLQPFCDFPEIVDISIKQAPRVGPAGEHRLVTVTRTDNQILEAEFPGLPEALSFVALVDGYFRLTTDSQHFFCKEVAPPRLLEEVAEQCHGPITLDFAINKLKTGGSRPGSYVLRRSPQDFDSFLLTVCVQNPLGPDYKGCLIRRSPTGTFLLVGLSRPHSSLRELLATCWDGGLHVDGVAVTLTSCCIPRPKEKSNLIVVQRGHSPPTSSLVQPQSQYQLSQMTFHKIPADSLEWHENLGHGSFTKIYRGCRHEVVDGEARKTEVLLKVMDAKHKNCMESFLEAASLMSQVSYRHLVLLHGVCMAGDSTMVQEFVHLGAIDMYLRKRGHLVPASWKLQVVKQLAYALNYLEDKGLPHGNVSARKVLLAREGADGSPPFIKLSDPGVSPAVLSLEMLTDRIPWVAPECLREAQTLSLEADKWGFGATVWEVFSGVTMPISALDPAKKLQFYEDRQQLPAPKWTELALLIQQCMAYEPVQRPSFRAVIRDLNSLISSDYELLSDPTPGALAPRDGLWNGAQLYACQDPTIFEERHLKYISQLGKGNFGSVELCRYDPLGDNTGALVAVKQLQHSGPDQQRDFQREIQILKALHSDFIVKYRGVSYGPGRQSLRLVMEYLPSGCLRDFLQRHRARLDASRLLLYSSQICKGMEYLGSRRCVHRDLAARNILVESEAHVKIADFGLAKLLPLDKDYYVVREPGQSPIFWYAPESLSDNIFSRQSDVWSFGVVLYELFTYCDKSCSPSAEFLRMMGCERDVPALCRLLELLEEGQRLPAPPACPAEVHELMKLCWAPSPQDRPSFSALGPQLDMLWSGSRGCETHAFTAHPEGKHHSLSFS
The following applies: at 0.1 µM.

The target of experiment [17] is T2, Tyrosine-protein kinase JAK3 (Homo sapiens). The following applies: at 1 µM.
The target of experiment [18] is Vascular endothelial growth factor receptor 2 (Homo sapiens) (UniProt P35968). The settings on record: at 0.1 µM.
The target is the same in experiment [19]. The following applies: at 1 µM.
The target of experiment [20] is Mast/stem cell growth factor receptor Kit (Homo sapiens) (UniProt P10721). The settings on record: at 0.1 µM.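 Also: values are mean inhibition of KIT, from the GSK PKIS dataset.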
Sequence of Mast/stem cell growth factor receptor Kit (Homo sapiens) (P10721 whole entry): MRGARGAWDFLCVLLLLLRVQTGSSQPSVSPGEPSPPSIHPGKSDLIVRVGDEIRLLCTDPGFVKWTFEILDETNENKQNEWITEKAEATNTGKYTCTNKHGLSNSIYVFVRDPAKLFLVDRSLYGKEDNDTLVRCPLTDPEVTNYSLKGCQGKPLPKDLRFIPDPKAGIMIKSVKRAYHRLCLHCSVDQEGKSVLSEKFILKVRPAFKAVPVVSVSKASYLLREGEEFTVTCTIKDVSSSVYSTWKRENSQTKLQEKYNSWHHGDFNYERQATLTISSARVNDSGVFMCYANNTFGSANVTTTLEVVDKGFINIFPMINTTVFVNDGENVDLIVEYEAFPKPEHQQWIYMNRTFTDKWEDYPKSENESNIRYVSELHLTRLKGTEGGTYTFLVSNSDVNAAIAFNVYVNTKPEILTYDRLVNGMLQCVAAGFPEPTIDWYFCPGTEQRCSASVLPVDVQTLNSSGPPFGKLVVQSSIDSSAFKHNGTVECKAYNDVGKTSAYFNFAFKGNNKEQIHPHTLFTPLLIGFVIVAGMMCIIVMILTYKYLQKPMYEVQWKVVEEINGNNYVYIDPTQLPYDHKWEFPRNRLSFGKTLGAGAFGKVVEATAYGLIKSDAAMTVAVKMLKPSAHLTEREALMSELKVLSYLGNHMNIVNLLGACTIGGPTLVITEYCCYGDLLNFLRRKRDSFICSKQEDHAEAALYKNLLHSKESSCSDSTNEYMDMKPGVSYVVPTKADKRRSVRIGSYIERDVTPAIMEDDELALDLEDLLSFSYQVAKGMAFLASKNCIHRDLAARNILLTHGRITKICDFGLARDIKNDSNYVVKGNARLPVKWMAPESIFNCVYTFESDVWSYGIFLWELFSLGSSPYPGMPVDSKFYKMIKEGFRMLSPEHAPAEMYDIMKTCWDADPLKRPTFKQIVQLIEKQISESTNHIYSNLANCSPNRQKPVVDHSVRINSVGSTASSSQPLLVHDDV

Sequence of Tyrosine-protein kinase HCK (Homo sapiens) (P08631 2-526 limits assumed): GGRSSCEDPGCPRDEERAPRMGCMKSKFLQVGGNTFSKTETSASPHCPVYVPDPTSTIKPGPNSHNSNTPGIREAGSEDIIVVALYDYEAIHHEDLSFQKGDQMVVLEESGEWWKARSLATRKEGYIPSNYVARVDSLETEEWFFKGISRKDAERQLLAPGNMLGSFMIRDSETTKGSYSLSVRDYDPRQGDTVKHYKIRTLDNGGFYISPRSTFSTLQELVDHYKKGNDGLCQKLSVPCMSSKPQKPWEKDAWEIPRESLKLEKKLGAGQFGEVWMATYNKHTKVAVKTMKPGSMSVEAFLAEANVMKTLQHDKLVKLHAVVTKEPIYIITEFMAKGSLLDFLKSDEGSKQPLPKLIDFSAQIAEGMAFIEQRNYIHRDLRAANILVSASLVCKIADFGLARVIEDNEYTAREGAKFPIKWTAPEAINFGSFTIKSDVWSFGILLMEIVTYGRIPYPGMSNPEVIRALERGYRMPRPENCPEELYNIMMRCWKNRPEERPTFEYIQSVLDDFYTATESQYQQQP
Sequence of Tyrosine-protein kinase Fyn (Homo sapiens) (P06241 2-537 limits assumed): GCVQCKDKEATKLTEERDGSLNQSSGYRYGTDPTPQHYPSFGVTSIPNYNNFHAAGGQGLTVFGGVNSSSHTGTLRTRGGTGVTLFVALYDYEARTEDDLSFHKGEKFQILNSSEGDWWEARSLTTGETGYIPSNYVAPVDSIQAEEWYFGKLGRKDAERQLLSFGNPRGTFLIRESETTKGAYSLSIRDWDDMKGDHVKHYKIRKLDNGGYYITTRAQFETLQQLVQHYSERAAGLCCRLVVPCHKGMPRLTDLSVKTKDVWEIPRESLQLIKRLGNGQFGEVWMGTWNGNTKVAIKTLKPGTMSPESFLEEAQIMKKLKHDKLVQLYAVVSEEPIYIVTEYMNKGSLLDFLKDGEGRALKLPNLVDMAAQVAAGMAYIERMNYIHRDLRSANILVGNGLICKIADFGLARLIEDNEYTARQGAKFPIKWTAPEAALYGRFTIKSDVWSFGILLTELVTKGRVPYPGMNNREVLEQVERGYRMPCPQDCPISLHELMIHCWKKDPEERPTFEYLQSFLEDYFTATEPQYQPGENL

Turning to `CCn1c(-c2nonc2N)nc2cncc(C(=O)N3CC[C@H](N)C3)c21`, the inhibition in experiment [1] worked out at 2.85%; in [2] it was 6.43%; in experiment [3] it was 9.69%; in [4], 4.59%; in [5] it was 6%; in experiment [6] it was 4.27%. The inhibition in experiment [7] is 6.06%; in [8] it was 0.81%; in experiment [9], 1.96%; in experiment [10], 0.55%; in [11], 1.18%; in experiment [12], -1.1%. Besides, the inhibition was 22.4% in experiment [13]; 0.61% in experiment [14]; 1.25% in experiment [15]; -0.95% in experiment [16]; -0.29% in [17]; 7.05% in experiment [18]. In addition, the inhibition worked out at 15.8% in experiment [19] and 5.39% in experiment [20].

As to `COC(=O)Nc1nc2cc(Oc3ccc(NC(=O)Nc4cccc(C(=O)O)c4)cc3)ccc2[nH]1`, the inhibition in [1] is 0.19%; in [2] it was 0.97%; in [3] it was 3.15%; in [4], -3.37%; in [5], -7.4%; in [6], 2.72%. Besides, the inhibition in experiment [7] is 0.58%; in experiment [8], 1.16%; in experiment [9], 2.82%; in experiment [10], -2.99%; in experiment [11], -2.68%; in experiment [12] it was 2.43%. The inhibition in experiment [13] was 2.01%; in experiment [14], -0.28%; in experiment [15], 4.54%; in experiment [16] it was -3.56%; in experiment [17], 0.66%; in experiment [20], 2.05%.

Regarding `COc1cc2ncn(-c3cc(O[C@@H](C)c4ccccc4Cl)c(C(N)=O)s3)c2cc1OC`, the inhibition in [1] was 27.5%; in [2], 10.8%; in [3] it was 43.3%; in [4], -0.08%; in experiment [5] it was 2.3%; in experiment [6], 1.26%. Besides, the inhibition turned out to be 3.04% in experiment [7]; 3.27% in experiment [8]; 3.99% in experiment [9]; 0.13% in experiment [10]; 3.19% in experiment [11]; 0.34% in experiment [12]. Further, the inhibition was 3.27% in experiment [13]; 2.38% in [14]; 1.08% in experiment [15]; -3.05% in experiment [16]; 1.97% in experiment [17]; 18% in [18]. Also, the inhibition was 67.7% in experiment [19] and 4.65% in experiment [20].

In the case of `CNC(=O)c1cncc(/C=C/c2c(Cl)cccc2Cl)c1`, the inhibition is 15.1% in [1]; 11.6% in experiment [2]; 44.9% in [3]; -8.06% in [4]; -3% in experiment [5]; 3.59% in experiment [6]. Moreover, the inhibition in [7] was 2.79%; in experiment [8] it was 2.44%; in experiment [9], 2.34%; in experiment [10], -1.98%; in experiment [11], -1.73%; in experiment [12] it was 2.61%. Also, the inhibition in experiment [13] was 2.48%; in [14], 1.58%; in experiment [15], 2.6%; in experiment [16], -4.61%; in [17] it was -3.71%; in experiment [18] it was 6.02%. Also, the inhibition worked out at 13.1% in [19] and 5.81% in experiment [20].

Take `N#Cc1c(NC(=O)c2cccc3ccccc23)sc2c1CCCC2`: the inhibition in [1] is 4.04%; in experiment [2] it was 4.79%; in [3] it was 6.4%; in [4] it was 1.59%; in experiment [5], 2.51%; in [6], 5.97%. Also, the inhibition in experiment [7] stood at 6.62%; in [8], 0.81%; in experiment [9], 1.11%; in experiment [10], 1.77%; in [11], 1.28%; in experiment [12] it was 3.98%. The inhibition in experiment [13] is 3.68%; in experiment [14], 1.62%; in experiment [15] it was 1.85%; in [16], -0.84%; in experiment [17], 1.51%; in experiment [18] it was 6.33%. Besides, the inhibition came out at 9.83% in [19] and 2.71% in experiment [20].

In the case of `CC1=C(C(=O)Nc2ccc3[nH]ncc3c2)C(c2ccc(F)cc2)NC(=O)N1` (configuration not stated), the inhibition in experiment [1] came out at 4.69%; in experiment [2], 3.04%; in [3], 2.81%; in experiment [4] it was 9.13%; in [5] it was 8.59%; in experiment [6], 4.97%. The inhibition came out at 4.22% in [7]; 0.88% in [8]; 0.72% in experiment [9]; 0.65% in [10]; 1.33% in experiment [11]; 14.4% in experiment [12]. Besides, the inhibition in experiment [13] is 70.3%; in [14], 2.59%; in experiment [15] it was 35.1%; in experiment [16], 1.07%; in experiment [17], 30.8%; in experiment [18], 4.24%. For the same compound, the results for the inhibition in experiment [19] and in [20] were 12.3% and 5.14%, respectively.

Take `CCn1c(-c2nonc2N)nc2c(N3CCCC3)nccc21`: the inhibition in experiment [1] was 0.7%; in experiment [2], -0.01%; in experiment [3], 2.43%; in [4] it was 0.23%; in experiment [5], 2.72%; in [6], 1.98%. For the same compound, the inhibition is -1.23% in [7]; -2.24% in experiment [8]; -0.91% in experiment [9]; 0.23% in [10]; -0.14% in [11]; -2.79% in [13]. For the same compound, the inhibition in experiment [14] was -0.66%; in [15] it was -1.59%; in [16] it was -0.2%; in experiment [17], 2.23%; in experiment [18] it was 1.32%; in experiment [19], 6.67%. Also, the inhibition in experiment [20] was -1.56%.
